From PubChem BioAssay (NCI)
This is part of a sample that, as a whole, favours compounds with a hit. Of some 83,000 tested, about 20% had one in any assay.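 48-hour exposure, single concentration, 96-well plates; percent growth endpoint where 0 means no net growth. Active: below 10.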 Values without a mark were called inactive. Active and inactive are the calls of the source.

How the values were obtained:
Experiment in all cases: NCI-60 one-dose screen, 48 h (100 = growth as untreated, 0 = no growth, -100 = all killed)
Conditions in all cases: 10 µM unless noted
SK-MEL-2 melanoma = tested on: SK-MEL-2 melanoma
SN12C renal = tested on: SN12C renal
UO-31 renal = tested on: UO-31 renal
TK-10 renal = tested on: TK-10 renal
ACHN renal = tested on: ACHN renal
CAKI-1 renal = tested on: CAKI-1 renal
A498 renal = tested on: A498 renal
CCRF-CEM leukemia = tested on: CCRF-CEM leukemia
MOLT-4 leukemia = tested on: MOLT-4 leukemia

Structure (SMILES) | growth (SK-MEL-2 melanoma) | growth (SN12C renal) | growth (UO-31 renal) | growth (TK-10 renal) | growth (ACHN renal) | growth (CAKI-1 renal) | growth (A498 renal) | growth (CCRF-CEM leukemia) | growth (MOLT-4 leukemia)
O=C1/C(=C/c2ccc(Cl)cc2)COc2ccc(O)c(O)c21 | 69.9% | -51.5% (active) | -98.5% (active) | 16.7% | -66.3% (active) | -13.8% (active) | 114% | 4.29% (active) | 3.43% (active)
COc1cc(CNC(=O)/C=C/C=C/c2ccc3c(c2)OCO3)ccc1OCc1cn(-c2ccc(C)c(C)c2)nn1 | 93.5% | 84.9% | 99.8% | 120% | 81.3% | 54.4% | 80.3% | 95.7% | 96.2%
c1cnc2[nH]cc(-c3csc(-c4cn(CCCN5CCOCC5)c5ccccc45)n3)c2c1 | 82.6% | 64.5% | 23% | 69.6% | 32.8% | 47.5% | 53.9% | 17.4% | 16.6%
Cc1ccc(Cc2cnc(NC(=O)c3cc(Br)cs3)s2)cc1 | 26.9% | 68.7% | 71.7% | 78.1% | 81.9% | 53.9% | 55.1% | 31.8% | 36.1%
COc1ccc(C2c3sc4c(F)cccc4c3Oc3nc[nH]c(=O)c32)cc1 (stereo not drawn) | 97.8% | 77.8% | 47.6% | 110% | 72.7% | 76.6% | 95% | 85.3% | –
Fc1ccc2[nH]cc(-c3nonc3-c3c[nH]c4ccc(Br)cc34)c2c1 | 27% | 47.3% | 17.3% | 41.5% | 23.3% | 12.4% | 24.9% | 26% | 16.7%
O=C(NCCCCNC(=O)OCc1ccc2c(Cl)cc(Cl)c(O)c2n1)OCc1ccc2c(Cl)cc(Cl)c(O)c2n1 | 29.6% | 28.1% | 37.2% | 61.3% | 26.2% | 13.1% | -1.85% (active) | 18.3% | 22.6%
O=C1Nc2ccccc2/C1=C\c1nc(-c2ccccc2F)n2ccccc12 | -6.84% (active) | 14.5% | -16.2% (active) | -6.87% (active) | -58.5% (active) | -13.9% (active) | -10.4% (active) | 79% | 70.6%
O=C(CSc1nc(-c2ccccc2)[nH]c1S(=O)(=O)c1ccccc1)NC1CC1 | 102% | 96.5% | 89.2% | 87.2% | 104% | 99.2% | 72.9% | 93.4% | 93.8%
N#Cc1c(-c2ccccc2)cc(-c2ccccc2)n(CCCCCC(=O)Nc2ccccc2N)c1=O | 89.7% | 59% | 34.4% | 72.8% | 73.7% | 29.7% | 96.7% | 6.3% (active) | 9.12% (active)
CC(C)CCNC(=O)Cn1cccc(NC(=O)OCc2ccccc2)c1=O | 112% | 103% | 76% | 130% | 103% | 70.3% | 117% | 96.6% | 106%
C=C1C(=O)O[C@H]2[C@H]1CC/C(COC(=O)NCc1ccc(Cn3c(=O)sn(CCI)c3=O)cc1)=C\CC[C@@]1(C)O[C@@H]21 | 73.9% | 70.3% | 68.3% | 0.429% (active) | 27.7% | 7% (active) | 120% | -16.1% (active) | -6.69% (active)
N#CC1C=CN(CC(N)=O)c2ccc3cccnc3c21 (stereo not drawn) | 116% | 96.3% | 97.9% | 115% | – | 91.2% | 85.9% | 78% | 98%
O=C(CSc1nc2ccc([N+](=O)[O-])cc2[nH]1)Nc1ccc(F)cc1 | 63.6% | 55.6% | – | 77.1% | 68.5% | 45.5% | 29.5% | 53.3% | 54.2%
COCCNC(=O)c1ccc(-c2nc3ccc4[nH]ncc4c3c3c2CCCC3)cc1 | 40.2% | 33% | 8.86% (active) | 38.9% | 14.9% | -4.05% (active) | -9.26% (active) | 18.1% | 17.8%
CCn1c(SCC(=O)c2ccc(Br)cc2)nnc1-c1ccncc1 | 104% | 107% | 91.4% | 116% | 109% | 95.6% | 91.1% | 108% | 101%
COc1ccc(/C=N/NC(=O)CCN2c3ccccc3Sc3ccccc32)cc1 | 95.6% | 88.1% | 66.5% | 111% | 86.6% | 41.5% | 55.7% | 82.7% | 97.8%
CN(C)CC(=O)Nc1ccc2ncnc(Nc3ccc(Oc4cccc(C(F)(F)F)c4)c(Cl)c3)c2c1 | 92.1% | 60% | -3.49% (active) | 46.9% | 23.1% | 35.7% | 12.1% | 48.3% | 50.8%
CCOC(=O)c1cc(C(=O)c2cc(OC)c(OC)c(OC)c2)n2ccc(-c3ccncc3)cc12 | 86.5% | 97.8% | 70.3% | 100% | 99.8% | 84.5% | 85.6% | 90% | 115%
Cn1cccc1C(=O)C1C(c2cccc([N+](=O)[O-])c2)C2C3CCCCC3CN2C12C(=O)Nc1ccc(Cl)cc12 (stereo not drawn) | 66.5% | 59.4% | 45.5% | 103% | 59.9% | 17.4% | 86% | 58.6% | 28%
O=C(CCCCCCN1CC(=O)N2[C@H](c3cc(Br)cs3)c3[nH]c4ccccc4c3C[C@H]2C1=O)NO | 50% | 53.7% | 39.6% | 32% | 47.8% | 43.7% | 58.6% | 23.9% | 9.39% (active)
O=C1Nc2ccccc2/C1=C\c1nc(-c2ccccc2)n2ccccc12 | 94.2% | 96.2% | 79.8% | 84.2% | 71.1% | 76.5% | 119% | 84.1% | 88.1%
O=C1c2c(c3c4ccccc4[nH]c3c3ccc4ccccc4c23)C(=O)N1CCN1CCCCC1 | 90.5% | 22.6% | 39.7% | 87.4% | 12.7% | 24.7% | 45.7% | 3.2% (active) | 7.16% (active)
CCCNC(=O)Oc1ccc(/C(=C(/C)Cc2ccc(OC)cc2)c2ccc(OCCCN(C)C)cc2)cc1 | 96.5% | 84% | – | 88.3% | 99.4% | 101% | 97.6% | 56.4% | 33.1%
Cc1nc2sc(C(=O)Nc3cccc(Cl)c3C)c(N)c2cc1C(=O)c1ccccc1 | 49.7% | 29.3% | 38.8% | 47.1% | 33.7% | 33.1% | -7.4% (active) | 8.23% (active) | –
N#Cc1cnc(NCCc2ccncc2)nc1-n1cnc2ccccc21 | 34.6% | 65.1% | 33.3% | 20.4% | 26.1% | 8.54% (active) | 29.6% | 77.2% | 47.3%
COc1ccc2c3c([nH]c2c1)C(=O)c1nc(C)ccc1C3=O | 66.7% | 38.4% | 39.6% | 109% | 35% | 51.8% | 67.6% | 53.2% | 7.34% (active)
